Test results reported in ChEMBL document CHEMBL1961873, “Compounds: GSK PKIS; Assays: Nanosyn kinase panel” (2012).

Assays:
[1] = molecular target: Sphingosine kinase 1 (Homo sapiens) (UniProt Q9NYA1); conditions: at 1 µM;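 further: mean SPHK1 inhibition value reported from the GSK PKIS kinase panel screen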
[2] = molecular target: T1, Sphingosine kinase 2 (Homo sapiens) (UniProt Q9NRA0); conditions: at 0.1 µM
T1 sequence (whole entry): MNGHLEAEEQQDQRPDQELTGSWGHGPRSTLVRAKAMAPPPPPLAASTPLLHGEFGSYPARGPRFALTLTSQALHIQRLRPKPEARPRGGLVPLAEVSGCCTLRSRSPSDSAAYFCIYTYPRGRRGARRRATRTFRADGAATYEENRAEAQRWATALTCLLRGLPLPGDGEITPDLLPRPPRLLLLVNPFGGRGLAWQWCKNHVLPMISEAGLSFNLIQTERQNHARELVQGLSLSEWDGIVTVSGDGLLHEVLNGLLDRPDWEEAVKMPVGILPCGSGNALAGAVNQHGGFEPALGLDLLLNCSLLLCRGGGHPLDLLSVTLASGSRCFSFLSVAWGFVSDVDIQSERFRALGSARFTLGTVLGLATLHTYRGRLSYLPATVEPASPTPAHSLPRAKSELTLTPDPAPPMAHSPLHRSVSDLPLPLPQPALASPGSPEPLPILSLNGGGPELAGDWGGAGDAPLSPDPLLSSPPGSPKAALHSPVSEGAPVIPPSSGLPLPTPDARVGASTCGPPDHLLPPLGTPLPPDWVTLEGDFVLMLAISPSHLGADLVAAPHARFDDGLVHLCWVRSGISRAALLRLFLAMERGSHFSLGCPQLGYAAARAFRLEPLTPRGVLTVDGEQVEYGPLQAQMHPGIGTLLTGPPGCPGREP

[3] = molecular target: T1, Sphingosine kinase 2 (Homo sapiens); conditions: at 1 µM
[4] = molecular target: Casein kinase II subunit alpha (Homo sapiens) (UniProt P68400); conditions: at 0.1 µM
[5] = molecular target: Casein kinase II subunit alpha (Homo sapiens) (UniProt P68400); conditions: at 1 µM
[6] = molecular target: T2, Inhibitor of nuclear factor kappa-B kinase subunit alpha (Homo sapiens) (UniProt O15111); conditions: at 0.1 µM
T2 sequence (whole entry): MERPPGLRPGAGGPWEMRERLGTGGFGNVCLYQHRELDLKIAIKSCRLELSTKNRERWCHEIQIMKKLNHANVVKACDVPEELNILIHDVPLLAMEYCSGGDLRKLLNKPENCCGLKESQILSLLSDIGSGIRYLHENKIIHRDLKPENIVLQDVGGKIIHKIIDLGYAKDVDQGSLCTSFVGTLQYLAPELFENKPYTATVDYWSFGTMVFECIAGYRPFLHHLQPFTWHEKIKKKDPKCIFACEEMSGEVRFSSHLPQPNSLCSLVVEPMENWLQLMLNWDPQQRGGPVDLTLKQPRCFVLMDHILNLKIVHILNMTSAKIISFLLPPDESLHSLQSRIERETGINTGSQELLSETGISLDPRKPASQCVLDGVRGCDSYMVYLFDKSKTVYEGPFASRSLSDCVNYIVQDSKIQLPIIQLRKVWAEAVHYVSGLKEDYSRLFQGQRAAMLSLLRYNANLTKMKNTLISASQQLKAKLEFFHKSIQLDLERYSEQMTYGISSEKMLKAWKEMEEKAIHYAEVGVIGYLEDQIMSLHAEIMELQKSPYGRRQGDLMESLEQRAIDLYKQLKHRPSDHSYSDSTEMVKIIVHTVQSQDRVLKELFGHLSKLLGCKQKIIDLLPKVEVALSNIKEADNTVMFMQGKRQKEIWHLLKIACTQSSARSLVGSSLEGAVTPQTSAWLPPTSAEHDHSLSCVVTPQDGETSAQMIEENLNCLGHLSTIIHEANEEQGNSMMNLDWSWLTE

[7] = molecular target: T2, Inhibitor of nuclear factor kappa-B kinase subunit alpha (Homo sapiens); conditions: at 1 µM
[8] = molecular target: T3, Inhibitor of nuclear factor kappa-B kinase subunit beta (Homo sapiens) (UniProt O14920); conditions: at 0.1 µM
T3 sequence (whole entry): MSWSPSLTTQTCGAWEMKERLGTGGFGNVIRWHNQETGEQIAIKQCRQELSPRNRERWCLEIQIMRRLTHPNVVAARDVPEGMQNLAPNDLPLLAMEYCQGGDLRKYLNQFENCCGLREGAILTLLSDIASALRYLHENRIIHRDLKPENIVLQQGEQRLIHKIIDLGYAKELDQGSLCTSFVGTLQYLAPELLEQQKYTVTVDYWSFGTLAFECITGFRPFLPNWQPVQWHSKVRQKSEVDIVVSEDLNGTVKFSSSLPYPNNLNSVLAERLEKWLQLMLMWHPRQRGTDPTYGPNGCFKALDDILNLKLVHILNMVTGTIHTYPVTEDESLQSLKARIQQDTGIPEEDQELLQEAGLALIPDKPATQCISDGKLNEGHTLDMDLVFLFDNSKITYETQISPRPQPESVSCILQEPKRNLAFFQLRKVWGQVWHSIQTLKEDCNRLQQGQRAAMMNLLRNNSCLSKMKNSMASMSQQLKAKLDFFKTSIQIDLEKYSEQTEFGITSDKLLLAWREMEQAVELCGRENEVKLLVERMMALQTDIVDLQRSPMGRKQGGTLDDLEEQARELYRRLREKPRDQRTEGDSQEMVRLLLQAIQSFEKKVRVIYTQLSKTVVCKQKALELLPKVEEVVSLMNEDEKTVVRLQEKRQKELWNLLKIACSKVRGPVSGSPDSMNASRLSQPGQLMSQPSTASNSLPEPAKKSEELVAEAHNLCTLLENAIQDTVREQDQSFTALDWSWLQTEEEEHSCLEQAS

[9] = molecular target: T3, Inhibitor of nuclear factor kappa-B kinase subunit beta (Homo sapiens); conditions: at 1 µM
[10] = molecular target: T4, Inhibitor of nuclear factor kappa-B kinase subunit epsilon (Homo sapiens) (UniProt Q14164); conditions: at 0.1 µM
T4 sequence (whole entry): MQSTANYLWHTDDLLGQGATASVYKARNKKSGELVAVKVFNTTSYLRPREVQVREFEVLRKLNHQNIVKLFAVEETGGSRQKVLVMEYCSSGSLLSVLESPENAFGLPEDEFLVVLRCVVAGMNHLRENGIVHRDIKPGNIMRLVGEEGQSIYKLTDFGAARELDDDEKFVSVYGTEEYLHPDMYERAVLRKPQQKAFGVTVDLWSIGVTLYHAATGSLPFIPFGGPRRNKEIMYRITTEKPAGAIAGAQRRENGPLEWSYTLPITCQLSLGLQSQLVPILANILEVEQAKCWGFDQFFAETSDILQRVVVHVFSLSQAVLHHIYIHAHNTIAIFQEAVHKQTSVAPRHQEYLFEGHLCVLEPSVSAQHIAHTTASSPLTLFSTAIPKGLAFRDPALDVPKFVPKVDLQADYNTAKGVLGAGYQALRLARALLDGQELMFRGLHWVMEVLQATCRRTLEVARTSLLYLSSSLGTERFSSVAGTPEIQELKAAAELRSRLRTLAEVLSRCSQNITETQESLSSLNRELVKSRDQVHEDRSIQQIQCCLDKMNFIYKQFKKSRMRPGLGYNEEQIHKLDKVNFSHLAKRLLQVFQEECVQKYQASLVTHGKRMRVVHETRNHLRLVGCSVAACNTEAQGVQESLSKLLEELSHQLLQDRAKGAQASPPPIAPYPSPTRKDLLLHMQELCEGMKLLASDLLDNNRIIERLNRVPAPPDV

[11] = molecular target: T4, Inhibitor of nuclear factor kappa-B kinase subunit epsilon (Homo sapiens); conditions: at 1 µM
[12] = molecular target: T5, Serine/threonine-protein kinase Nek1 (Homo sapiens) (UniProt Q96PY6); conditions: at 0.1 µM
T5 sequence (whole entry): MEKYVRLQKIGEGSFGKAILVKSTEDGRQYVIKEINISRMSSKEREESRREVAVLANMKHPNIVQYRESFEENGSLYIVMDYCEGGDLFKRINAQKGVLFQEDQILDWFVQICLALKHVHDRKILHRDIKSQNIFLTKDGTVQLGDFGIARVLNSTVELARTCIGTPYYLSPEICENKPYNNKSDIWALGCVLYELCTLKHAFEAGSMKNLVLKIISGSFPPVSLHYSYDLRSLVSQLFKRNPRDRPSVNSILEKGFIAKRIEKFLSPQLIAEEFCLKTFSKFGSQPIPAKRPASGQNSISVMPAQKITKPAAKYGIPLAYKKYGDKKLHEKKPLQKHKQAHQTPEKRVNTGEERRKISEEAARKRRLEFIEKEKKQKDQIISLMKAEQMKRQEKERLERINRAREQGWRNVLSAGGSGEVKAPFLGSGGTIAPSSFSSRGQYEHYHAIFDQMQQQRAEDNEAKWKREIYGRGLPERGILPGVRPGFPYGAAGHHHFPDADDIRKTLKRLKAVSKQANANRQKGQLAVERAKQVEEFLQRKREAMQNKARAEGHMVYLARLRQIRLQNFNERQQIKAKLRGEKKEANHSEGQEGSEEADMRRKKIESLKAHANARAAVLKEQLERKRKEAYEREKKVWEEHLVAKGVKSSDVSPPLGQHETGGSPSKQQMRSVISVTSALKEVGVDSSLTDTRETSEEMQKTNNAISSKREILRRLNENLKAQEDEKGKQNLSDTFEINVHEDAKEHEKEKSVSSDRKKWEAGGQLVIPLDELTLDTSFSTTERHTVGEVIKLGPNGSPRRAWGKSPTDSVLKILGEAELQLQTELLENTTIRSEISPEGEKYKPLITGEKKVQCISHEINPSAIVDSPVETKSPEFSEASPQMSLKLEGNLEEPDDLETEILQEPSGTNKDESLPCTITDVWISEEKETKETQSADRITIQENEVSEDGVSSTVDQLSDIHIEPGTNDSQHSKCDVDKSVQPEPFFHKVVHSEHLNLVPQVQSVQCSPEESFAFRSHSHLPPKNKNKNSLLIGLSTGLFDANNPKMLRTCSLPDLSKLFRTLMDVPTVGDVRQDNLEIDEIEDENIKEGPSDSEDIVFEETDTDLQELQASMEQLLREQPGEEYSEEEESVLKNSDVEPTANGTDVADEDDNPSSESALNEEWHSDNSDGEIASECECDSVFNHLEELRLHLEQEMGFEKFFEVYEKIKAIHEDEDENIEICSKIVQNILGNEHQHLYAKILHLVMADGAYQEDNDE

[13] = molecular target: T5, Serine/threonine-protein kinase Nek1 (Homo sapiens); conditions: at 1 µM
[14] = molecular target: T6, Serine/threonine-protein kinase Nek2 (Homo sapiens) (UniProt P51955); conditions: at 0.1 µM
T6 sequence (whole entry): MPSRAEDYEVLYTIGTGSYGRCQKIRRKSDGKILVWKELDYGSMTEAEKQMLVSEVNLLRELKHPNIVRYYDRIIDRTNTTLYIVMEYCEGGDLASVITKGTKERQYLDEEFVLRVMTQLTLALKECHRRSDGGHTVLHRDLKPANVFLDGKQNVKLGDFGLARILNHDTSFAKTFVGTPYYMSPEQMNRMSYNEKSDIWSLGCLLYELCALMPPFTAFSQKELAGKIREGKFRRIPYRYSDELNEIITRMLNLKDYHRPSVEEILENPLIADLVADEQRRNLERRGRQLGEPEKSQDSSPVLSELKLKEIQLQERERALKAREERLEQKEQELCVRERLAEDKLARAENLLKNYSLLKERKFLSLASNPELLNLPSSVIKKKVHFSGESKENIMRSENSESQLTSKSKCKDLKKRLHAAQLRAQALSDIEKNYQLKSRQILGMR

[15] = molecular target: T6, Serine/threonine-protein kinase Nek2 (Homo sapiens); conditions: at 1 µM
[16] = molecular target: Serine/threonine-protein kinase Nek6 (Homo sapiens) (UniProt Q9HC98); conditions: at 0.1 µM
[17] = molecular target: Serine/threonine-protein kinase Nek6 (Homo sapiens) (UniProt Q9HC98); conditions: at 1 µM
[18] = molecular target: Serine/threonine-protein kinase Nek7 (Homo sapiens) (UniProt Q8TDX7); conditions: at 0.1 µM
[19] = molecular target: Serine/threonine-protein kinase Nek7 (Homo sapiens) (UniProt Q8TDX7); conditions: at 1 µM
[20] = molecular target: T7, Serine/threonine-protein kinase Nek9 (Homo sapiens) (UniProt Q8TD19); conditions: at 0.1 µM;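 further: reported value is the mean percent inhibition of NEK9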
T7 sequence (whole entry): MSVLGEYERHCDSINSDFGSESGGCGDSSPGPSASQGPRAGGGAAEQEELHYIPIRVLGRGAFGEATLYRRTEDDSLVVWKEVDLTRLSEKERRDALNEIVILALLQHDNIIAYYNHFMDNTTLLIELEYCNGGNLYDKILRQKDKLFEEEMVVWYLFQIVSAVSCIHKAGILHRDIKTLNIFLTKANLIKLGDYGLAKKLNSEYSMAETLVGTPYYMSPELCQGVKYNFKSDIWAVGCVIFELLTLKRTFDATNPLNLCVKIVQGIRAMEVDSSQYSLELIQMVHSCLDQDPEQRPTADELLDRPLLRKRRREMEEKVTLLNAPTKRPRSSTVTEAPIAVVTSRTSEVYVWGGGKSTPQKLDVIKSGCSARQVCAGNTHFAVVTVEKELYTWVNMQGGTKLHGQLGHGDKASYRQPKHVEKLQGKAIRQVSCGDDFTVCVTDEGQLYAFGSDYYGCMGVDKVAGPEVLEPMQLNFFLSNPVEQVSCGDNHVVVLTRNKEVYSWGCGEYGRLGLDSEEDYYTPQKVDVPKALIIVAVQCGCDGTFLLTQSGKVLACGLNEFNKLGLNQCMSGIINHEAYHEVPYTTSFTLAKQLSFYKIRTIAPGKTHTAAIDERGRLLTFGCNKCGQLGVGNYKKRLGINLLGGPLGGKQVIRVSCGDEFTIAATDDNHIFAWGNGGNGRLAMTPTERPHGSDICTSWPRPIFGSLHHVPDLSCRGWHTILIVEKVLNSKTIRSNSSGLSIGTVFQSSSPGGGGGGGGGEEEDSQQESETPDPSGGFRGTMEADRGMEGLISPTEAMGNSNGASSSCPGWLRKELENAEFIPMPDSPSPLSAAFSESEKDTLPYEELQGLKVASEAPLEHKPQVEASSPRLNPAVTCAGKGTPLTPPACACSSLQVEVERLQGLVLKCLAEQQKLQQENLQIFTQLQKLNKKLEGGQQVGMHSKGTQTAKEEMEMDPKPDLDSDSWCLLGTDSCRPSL

Casein kinase II subunit alpha (Homo sapiens), sequence (P68400 whole entry, looked up): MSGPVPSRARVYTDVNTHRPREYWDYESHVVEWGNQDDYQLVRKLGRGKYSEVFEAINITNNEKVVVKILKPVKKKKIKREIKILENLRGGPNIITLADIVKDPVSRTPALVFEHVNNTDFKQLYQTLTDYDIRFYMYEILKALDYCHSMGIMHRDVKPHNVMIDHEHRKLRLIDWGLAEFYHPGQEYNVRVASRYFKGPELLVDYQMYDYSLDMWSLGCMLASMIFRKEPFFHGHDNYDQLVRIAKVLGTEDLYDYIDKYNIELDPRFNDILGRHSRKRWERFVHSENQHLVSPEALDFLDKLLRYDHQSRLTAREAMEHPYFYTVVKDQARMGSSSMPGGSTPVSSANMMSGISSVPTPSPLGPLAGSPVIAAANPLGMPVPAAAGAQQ
Serine/threonine-protein kinase Nek6 (Homo sapiens), sequence (Q9HC98 whole entry): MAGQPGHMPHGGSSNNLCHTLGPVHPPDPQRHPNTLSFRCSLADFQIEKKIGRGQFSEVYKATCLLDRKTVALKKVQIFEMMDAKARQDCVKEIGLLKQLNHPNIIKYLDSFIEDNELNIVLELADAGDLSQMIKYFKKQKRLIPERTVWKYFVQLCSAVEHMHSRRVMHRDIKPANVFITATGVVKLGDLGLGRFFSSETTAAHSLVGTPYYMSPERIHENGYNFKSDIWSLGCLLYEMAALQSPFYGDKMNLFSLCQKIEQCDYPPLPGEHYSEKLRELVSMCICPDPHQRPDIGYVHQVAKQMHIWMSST
Serine/threonine-protein kinase Nek7 (Homo sapiens), sequence (Q8TDX7 whole entry, looked up): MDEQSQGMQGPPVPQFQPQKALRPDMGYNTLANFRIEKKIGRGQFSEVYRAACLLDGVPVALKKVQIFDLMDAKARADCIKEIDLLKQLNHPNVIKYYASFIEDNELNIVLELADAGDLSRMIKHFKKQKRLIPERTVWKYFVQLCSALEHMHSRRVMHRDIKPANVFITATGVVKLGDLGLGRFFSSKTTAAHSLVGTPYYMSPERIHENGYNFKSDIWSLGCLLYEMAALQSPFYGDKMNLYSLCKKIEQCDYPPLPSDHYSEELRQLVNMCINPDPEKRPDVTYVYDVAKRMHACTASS
Sphingosine kinase 1 (Homo sapiens), sequence (Q9NYA1 whole entry): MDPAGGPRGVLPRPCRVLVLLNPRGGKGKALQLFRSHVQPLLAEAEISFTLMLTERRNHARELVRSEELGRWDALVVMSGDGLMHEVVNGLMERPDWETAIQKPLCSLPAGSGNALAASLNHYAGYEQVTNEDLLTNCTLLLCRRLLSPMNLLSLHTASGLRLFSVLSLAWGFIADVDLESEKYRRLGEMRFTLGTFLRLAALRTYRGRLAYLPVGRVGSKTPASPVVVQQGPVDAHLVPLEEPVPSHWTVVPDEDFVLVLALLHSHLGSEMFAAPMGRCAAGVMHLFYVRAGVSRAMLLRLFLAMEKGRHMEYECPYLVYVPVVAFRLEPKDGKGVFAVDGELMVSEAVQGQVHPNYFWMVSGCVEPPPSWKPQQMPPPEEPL

Row | SMILES | inhibition [1] [%] | inhibition [2] [%] | inhibition [3] [%] | inhibition [4] [%] | inhibition [5] [%] | inhibition [6] [%] | inhibition [7] [%] | inhibition [8] [%] | inhibition [9] [%] | inhibition [10] [%] | inhibition [11] [%] | inhibition [12] [%] | inhibition [13] [%] | inhibition [14] [%] | inhibition [15] [%] | inhibition [16] [%] | inhibition [17] [%] | inhibition [18] [%] | inhibition [19] [%] | inhibition [20] [%]
1 | CN(C)c1cc2c(Nc3ccc4nc(Cc5ccccc5)[nH]c4c3)ncnc2cn1 | -4.39 | -0.89 | -0.82 | 3.31 | 1.45 | 9.26 | 9.4 | 7.48 | 6.68 | 17.5 | 16.6 | 2.45 | 3.05 | 6.53 | 8.34 | 3.19 | -0.04 | 6.44 | 4.66 | 14.3
2 | CCc1cccc(NC(=O)Nc2ccc(Oc3ccc4nc(NC(=O)OC)[nH]c4c3)cc2)c1 | -3.46 | -1.39 | -2.51 | 1.32 | 4.86 | 4.74 | -0.97 | 3.09 | 2.83 | 2.77 | 3.32 | 0.6 | 1.24 | 1.78 | 1.1 | 0.58 | 3.24 | -1.37 | -2.89 | 3.74
